IL-1B inflam inh = inflammasome signaling inhibition, IL-1 beta readout; AID 743279; activity change, % at 57.5 µM; THP-1 LPS/ATP IL-1B secretion, AlphaLISA, 16 h; stronger effect = lower value; actives 4.7% (n = 360,000); in the data active means activity change below about -50%; inconclusive means mostly about -30% to -49%; further: on the % scale 0 is the no-effect control and ±100 the full control effect
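THP-1 cells pretreated 1 hr with compounds (up to 57.5 uM final), then stimulated with LPS (250 ng/mL final) plus ATP (1.25 mM final); secreted IL-1B measured by AlphaLISA after 16 hr, decreased signal indicating inhibition.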
Giardia killer = kills Giardia lamblia; Giardia lamblia trophozoite viability; activity change, % at 7.66 µM, hits read low; actives 0.15% (n = 340,000); AID 540267; in the data active means activity change below about -80%; inconclusive means between about -30% and that limit;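 further: parasites exposed to compound for two days anaerobically before the ATP read; on the % scale 0 is the no-effect control and ±100 the full control effect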
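Compounds were tested on trophozoites seeded at 100 cells/well and held 48 hrs at 37 deg C anaerobically. An ATP-based luminescent kit measured the remaining live cells.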
SW480 rereplic = induces DNA re-replication in SW480 colon adenocarcinoma cells; AID 624297; Potency, µM (titrated, usually from 46.1 µM), for inactives: top-dose re-replication activation, hits mostly activators; SW480 DNA re-replication, Hoechst DNA content imaging, 48 h; actives 1.8% (n = 340,000); further: potency means the concentration at half of the fitted maximal effect; % of control where 0% means no effect; nearly all actives have a fitted effect of over 55% in size
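250 cells/well; 23 nL cpd via pin tool; 48 hr, 37 C, 5% CO2; Hoechst 40 min; imager read of total nuclear intensity, ex 405/em 500-530 nm.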
Vif-A3G inh = inhibitors of Vif-APOBEC3G interaction; Q9HC16; actives 0.076% (n = 410,000); Potency, µM (doses to about 46.1 µM), without a hit: top-dose activity, negative = active, usual class: inhibitors; HeLa A3G-eYFP + Vif (tagged APOBEC3G with the HIV-1 protein that degrades it), YFP fluorescence, overnight; further: potency means the concentration at half of the fitted maximal effect; on the % scale 0 is the no-effect control and ±100 the full control effect; nearly all actives have a fitted effect of over 60% in size
Target sequence (Q9HC16 whole entry, looked up): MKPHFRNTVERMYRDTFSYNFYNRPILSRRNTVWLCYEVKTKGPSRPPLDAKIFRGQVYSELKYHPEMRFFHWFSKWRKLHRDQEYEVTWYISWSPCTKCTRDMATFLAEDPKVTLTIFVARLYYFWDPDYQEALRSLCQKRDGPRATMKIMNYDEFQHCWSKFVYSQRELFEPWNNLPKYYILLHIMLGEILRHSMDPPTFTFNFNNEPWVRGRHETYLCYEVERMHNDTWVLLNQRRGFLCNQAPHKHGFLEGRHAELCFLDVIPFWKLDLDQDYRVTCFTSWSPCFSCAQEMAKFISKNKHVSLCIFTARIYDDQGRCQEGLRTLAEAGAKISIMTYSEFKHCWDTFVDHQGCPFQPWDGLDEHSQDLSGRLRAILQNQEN
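HeLa cells stably expressing Vif and C-terminally eYFP-tagged A3G, seeded overnight at 37 deg C, then exposed to compound by pintool overnight at 37 deg C. Rise in yellow fluorescence (Ex 488/Em 500-530, Acumen) marks blocked Vif-driven A3G degradation.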
Vif-A3F inh = Vif-A3F binding inhibition. HeLa A3F-eYFP + Vif (tagged APOBEC3F with the HIV-1 protein that degrades it), YFP fluorescence increase. Potency, µM (highest dose often 46.1 µM), for the others: at the highest dose activity, negative = active. actives 0.2% (n = 390,000). AID 602313; further: potency means the concentration at half of the fitted maximal effect; % of control where 0% means no effect; nearly all actives have a fitted effect of over 65% in size
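HeLa cells stably expressing A3F-eYFP plus Vif, plated and incubated overnight at 37 deg C, then exposed to compounds overnight at 37 deg C. Blocked degradation read as raised yellow fluorescence (Ex 488/Em 500-530).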
MCF10A rerep = induces DNA re-replication in MCF 10a normal breast cells | actives 2.9% (n = 350,000) | MCF 10A DNA re-replication, Hoechst nuclear intensity, 48 h | Potency, µM (series often up to 46.1 µM), for inactives: top-dose activity, positive = re-replication, actives largely listed as activators; further: potency means the concentration at half of the fitted maximal effect; % of control where 0% means no effect; nearly all actives have a fitted effect of over 50% in size
The depositor's hits bear a star; ? = inconclusive; nt = not tested or not shown. Shown are actives, neighbours in structure and some others; about 6.9% of the full set was active somewhere. Unless noted, the call rests on the fitted dose curve; in most records, active means well fitted curve in the direction sought with a large enough effect; inconclusive means small, poorly fitted or top-dose-only effect, or another doubt; inactive means no such curve, though single readings can be large; an effect the other way counts as inactive or inconclusive.

SMILES	IL-1B inflam inh	Giardia killer	SW480 rereplic	Vif-A3G inh	Vif-A3F inh	MCF10A rerep
COC(=O)c1[nH]c2c(c1C)C(=O)CC(c1ccc(OC)c(OC)c1)C2 (stereo not given)	19	-3	-5%	-1%	-1%	-3%
CSc1ccc(/C=N\Nc2nncn2N)cc1	-2	-15	7%	-9%	1%	?
CCOC(=O)c1c(NC(=O)c2cc(=O)c3cc(C)ccc3o2)sc2c1CCCC2	nt	nt	nt	0%	-1%	nt
CCOc1ccc(CCN2C(=S)N([C@@H](Cc3ccc(O)cc3)CN3CCC[C@@H]3CN3C(=S)NC[C@@H]3Cc3ccc(O)cc3)C[C@@H]2Cc2ccc(O)cc2)cc1	-57*	nt	nt	nt	nt	nt
O=C(N/C(=C/C=C/c1ccccc1)C(=O)N1CCCCC1)c1ccc([N+](=O)[O-])cc1	-8	12	-30%	2%	3%	0.58µM*
COc1cccc(C(=O)NCc2cn3ccccc3n2)c1	nt	nt	nt	-4%	-12%	nt
CN(C)C(=O)c1cccc(-c2cnc3c(NC=O)cc(-c4ccccc4Cl)cn23)c1	-53*	nt	nt	-27%	nt	nt
O=C(O)COc1ccccc1/C=N/Nc1ccc(S(=O)(=O)Nc2ccc(Cl)cc2)cc1[N+](=O)[O-]	8	-8	9%	5%	0%	0%
NC(=S)N/N=C/c1cc([N+](=O)[O-])ccc1OCCOc1ccccc1	14	-2	1%	-6%	-3%	1%
CCCCc1ccc(NC(=S)Nc2ccc(Nc3ccc(OC)cc3)cc2)cc1	0	26	?	-6%	-11%	21µM*
CCc1cc2c(cc3c(=O)n(CC(=O)NC4CCCCC4)ncn32)s1	nt	nt	nt	1%	-7%	nt
O=C(C[n+]1ccn(-c2ccccc2)c1)c1ccc([N+](=O)[O-])cc1	54	-22	?	10%	0%	?
Cc1cccc(CN(C)C)c1CC(O)(c1ccccc1)c1ccccc1	-4	-24	-4%	-2%	1%	-2%
Cc1cccc(-c2nnn3c2nc(NCCc2ccc(S(N)(=O)=O)cc2)c2cc(Cl)ccc23)c1	nt	nt	nt	-7%	3%	nt
Clc1ccccc1CN(Cc1ccccc1)c1ncnc2nc[nH]c12	-84*	-2	-2%	-4%	-3%	?
Cc1ccc(C)c(CSc2nc3ccncc3n2CC(=O)Nc2ccc(N(C)C)cc2)c1	nt	nt	nt	1%	8%	nt
COc1ccccc1C(=O)NC1(C(F)(F)F)C(=O)NC(C)=C1C#N (stereo not given)	nt	nt	nt	3%	-5%	nt
Cc1ccc2cc3cc(C(=O)N4CCCCC4C)oc3nc2c1 (stereo not given)	-77*	-11	0%	-7%	3%	-1%
COc1ccc(/C=N/n2c(SC)nnc2-c2ccccc2)cc1C	-14	-18	7.3µM*	-20%	-2%	18µM*
CNc1cc(OC)c(C(=O)N[C@@H]2CCN(Cc3ccccc3)[C@H]2C)cc1Cl	nt	nt	2%	nt	nt	1%
Nc1c(C(=O)NCCc2ccccc2)sc2nc(N3CCOCC3)c3c(c12)CCCC3	?	-14	15µM*	-1%	-5%	16µM*
O=[N+]([O-])c1ccc(C2=CSC3=NCCN23)cc1	12	-19	-4%	1%	12%	1%
OC(c1cc(C(F)(F)F)nc2c(C(F)(F)F)cccc12)C1CCCCN1 (stereo not given)	-111*	-6	?	4%	-1%	?
COc1cccc(/C=N/NC(=S)Nc2cccc(S(=O)(=O)N(C)C)c2)c1	6	7	5%	3%	?	-4%
COc1ccc(S(=O)(=O)N(CC(=O)N2CCC(C)CC2)c2ccc(C)cc2)cc1	nt	nt	nt	6%	-1%	nt
SMILES	IL-1B inflam inh	Giardia killer	SW480 rereplic	Vif-A3G inh	Vif-A3F inh	MCF10A rerep
Cc1cc(C)c2nc(SCC(=O)NCC3CCCO3)c(C#N)cc2c1 (stereo not given)	-51*	-19	-6%	3%	0%	-1%
CC1CCN(S(=O)(=O)c2ccc3c(c2)c(=O)c(C(=O)NCc2ccc(Cl)cc2)cn3C)CC1	nt	nt	nt	4%	-4%	nt
CCOc1ccc(-n2nc3cc(C)c(N)cc3n2)cc1	-4	-19	16µM*	0%	3%	18µM*
COc1cccc(-c2csc(NC3OC(=O)c4c3ccc(OC)c4OC)n2)c1 (stereo not given)	-93*	-12	?	-28%	-6%	?
COc1ccc(OC)c(Nc2nc3ccccc3nc2-n2nc(C)cc2C)c1	nt	nt	nt	-5%	-7%	nt
Cc1ccc(NC(=O)c2cccs2)cc1NC(=O)c1cccc(F)c1	0	-14	?	-10%	5%	?
O=C(Nc1ccc(Cl)c(Cl)c1)Nc1ccc(N2CCCC2)c(S(=O)(=O)Nc2ccccc2Cl)c1	-52*	24	?	-8%	-17%	?
COc1ccc(/C=C/C(=O)c2ccc(OC)cc2OC)cc1	-105*	0	21µM*	-22%	-7%	24µM*
O=[N+]([O-])c1ncccc1OCc1ccc(-c2ccccc2)cc1	-56*	-9	-2%	-7%	-12%	17%
COc1cc(-c2nc3ccccn3c2NCc2ccccc2)ccc1SC1CCCCC1	-29	1	29%	-7%	8%	26µM*
COc1ccc(N(CC(=O)Nc2cccc(Cl)c2C)S(=O)(=O)c2c(C)nn(C)c2C)cc1	nt	nt	nt	-5%	-2%	nt
COc1ccc(Nc2nc3ccccc3nc2-n2nc(C)cc2C)cc1	0	-3	?	0%	-14%	16µM*
CCC1=NN(C(=O)c2ccccc2O)C(O)(c2ccccc2)C1 (stereo not given)	107	-1	16µM*	?	-12%	?
O=C(Oc1c(CN2CCOCC2)cc(Cl)c2cccnc12)c1ccccc1Br	105	-19	3.3µM*	-28%	?	?
CCOc1ccc(C(C)=O)cc1COc1cccnc1[N+](=O)[O-]	25	?	21µM*	?	12%	?
CCOc1ccc(N2C(N)=NC(N)=NC2(C)C)cc1	13	-17	-5%	-1%	-1%	7.3µM*
Cc1ccnc(N2CCCC(C(=O)Nc3ccc(C)c(C)c3)C2)n1 (stereo not given)	21	-19	-7%	-1%	-8%	16µM*
Cc1ccc(N(CC(N)=O)C2SC(=O)N(Cc3ccccc3)C2=O)cc1 (stereo not given)	-5	6	?	0%	4%	21µM*
Cc1cc(C)n(-c2nc(Nc3ccccc3C(F)(F)F)nc(-n3nc(C)cc3C)n2)n1	-54*	?	?	-23%	-19%	?
COc1ccc(-c2cc(-c3ccccc3O)[nH]n2)cc1	-6	8	0%	-23%	-5%	?
Cc1cc2ccccc2c[n+]1C1CCCCC1	nt	nt	nt	3%	nt	nt
O=C(N/N=C/c1ccccn1)c1cc(-c2ccc(Br)cc2)nc2ccccc12	-96*	-10	14%	-3%	-1%	?
CC(C)(C)c1ccc(-c2nnc(-c3ccccc3NC(=O)c3cccc(C(F)(F)F)c3)o2)cc1	nt	nt	nt	-8%	-4%	nt

Assay outcomes: PubChem BioAssay, National Center for Advancing Translational Sciences (NCATS)
